The whole screen tested about 48,000 compounds, of which about 13,000 (27%) showed an effect of 50% or more. The list shows a part of the results.
The compounds below were run on Wolbachia pipientis (assay: Anti-Wolbachia Cell-Based Screen). Settings: 5 µM.
Type: functional
Design: scale not given: in the data most compounds retested in dose-response had high values

Structure (SMILES) | Percent Effect [%]
CCCN(CC(=O)NC)C(=O)c1ccc(-c2nc(C)cs2)cc1 | 92.57
Cc1nc(C)n(C2CCCN(C(=O)CCOCC(C)C)C2)n1 (centres undefined) | 96.93
COc1nc2ccn(CCc3cnccn3)c(=O)c2cc1C#N | -4.634
Cc1nc2c(c(C)c1CC(=O)Nc1ccnn1C(C)C)c(=O)[nH]n2C | -7.188
O=C(O)COc1ccc(CN2CCCC(Cc3cccnc3)C2)cc1 (centres undefined) | 125.7
CNc1nc(C2CCCN2)nc2c1CCN(S(=O)(=O)C1CCCCC1)C2.Cl (centres undefined) | 89.64
O=C(N1CCOCC1)[C@@]12CCO[C@@H]1CCN(CCN1CCCCC1)C2.O=C(O)C(F)(F)F.O=C(O)C(F)(F)F | 12.15
Cn1nc(CN2CCCCC2)c2c1CN(Cc1ccoc1)C2.O=C(O)C(F)(F)F.O=C(O)C(F)(F)F | -5.276
CCN(CC)C1CCN(C(=O)NCc2c(C)noc2C)CC1 | -4.062
O=C(c1csc(-c2ccccn2)n1)N1CCCC1Cn1cccn1 (centres undefined) | 108.1
CC(CN1CCCC1)C(=O)NCC1CCN(c2cnn(C)c(=O)c2)CC1 (centres undefined) | -3.002
O=c1cc(CN2CCC(CCc3ccc(O)cc3)CC2)[nH]c(=O)[nH]1 | -18.62
Nc1nc2c(c(N3CCCC(OCc4ccccn4)C3)n1)CCNCC2 (centres undefined) | 94.61
CC(C)C(=O)N1CCCC2(CCCN2CC2CCCC2)C1.O=C(O)C(F)(F)F (centres undefined) | 4.18
COc1cc(-c2n[nH]c(CCN)n2)cc(OC)c1OC | 136.2
Cn1cc(Br)cc1C(=O)NC1(C#N)CC1 | -11.26
CS(=O)(=O)Nc1ccc([C@H]2OCC(=O)N[C@@H]2CO)cc1 | -3.066
COc1nn(C)cc1C(=O)NCC(OC)c1ccccc1C (centres undefined) | 0.6487
N#Cc1ccc(SCCC(=O)NC(N)=O)cc1 | 0.3622
COc1ccc(C(O)CNC(=O)NCc2csc(C)n2)cc1 (centres undefined) | -1.772
CC(C)N(C(=O)c1ccccc1-c1nc2c([nH]1)CCNC2)C(C)C | 16.68
CN(CC(=O)Nc1cccnc1)C1CCCN(c2cccnn2)C1 (centres undefined) | 85.32
N#Cc1cc2c(=O)n(CC(O)C(F)(F)F)ccc2[nH]c1=O (centres undefined) | -28.05
CCOCC(=O)N1CCC(c2nc(-c3cccnn3)no2)CC1 | -10.28
Cc1ccc(NC2CCN(C(=O)CCC3CCCO3)CC2)nn1 (centres undefined) | -9.533

Structure (SMILES) | Percent Effect [%]
O=C(O)[C@@H]1CN(Cc2ccc(-c3cc[nH]n3)s2)C[C@H]1C1CC1 | 7.901
COc1ccc(CN2CCCn3nnc(COCC4CC4)c3C2)cc1.O=C(O)C(F)(F)F | -11.72
CC1=C[C@@H](CN2CCC(CO)CC2)[C@H](C(C)C)C[C@H]1Cc1nnc(C)o1 | -9.335
O=C([C@@H]1Cc2[nH]cnc2CN1Cc1cc2ccccc2o1)N1CCCC1 | 9.512
CCc1ccc(CN2CCc3ncnc(-c4cccnc4)c3CC2)o1.O=C(O)C(F)(F)F.O=C(O)C(F)(F)F | 106.1
Cc1cc(N2CCC3(CCC(=O)N(CC4CC4)C3)CC2)nc(N)n1 | -10.67
O=C(Nc1cnn(CC(=O)N2CCCCO2)c1)c1ccsc1 | 8.582
Cc1cnc2n(c1=O)C(CC(=O)NCc1cccs1)CS2 (centres undefined) | 81.1
CCOC(=O)[C@H]1[C@@H](O)C(=O)N(C)C12CCN(C(=O)OCC)CC2 | 113.4
CC(C)(C)Nc1c(C2CCN(C(=O)C3CC3)CC2)nc2ccccn12 | 95.08
CCN1CCCC(NC(=O)c2ccc(C)[nH]c2=O)C1 (centres undefined) | 104.5
COCC1c2nnn(CC3CC3)c2CCN1C(=O)c1sccc1C (centres undefined) | 4.054
CCN1CC(C(=O)NC(C)(C)CNC(=O)OC(C)(C)C)CC1=O (centres undefined) | -0.2967
COCC(NC(=O)c1cnn(C)c1)c1cccc(C(F)(F)F)c1 (centres undefined) | -8.704
CC(C)(C)c1n[nH]cc1CNCC1CCN(C2CC2)C1.Cl (centres undefined) | 3.787
C[C@@H]1CN(C(=O)CCCN2CCOCC2)CC[C@@]1(O)C1CCC1 | -2.629
O=C([C@H]1C[C@H]2OCC[C@H]2N(C(=O)c2cnccn2)C1)N1CCCCO1 | -3.887
COCCN1CCC1c1cc(N)nc(C)n1 (centres undefined) | 66.06
CN(Cc1ccccn1)C(=O)[C@]12COC[C@H]1CN(Cc1cnn(C)c1)C2 | -17.57
CC(C#N)CN(C)Cc1ccc(Cl)c2cccnc12 (centres undefined) | -6.534
O=C(NCCNS(=O)(=O)c1cccc(Cl)c1)C1CCCO1 (centres undefined) | -1.895
COc1c(C2CCCN2CCOc2ccccc2C#N)c(C)nn1C (centres undefined) | -6.58
FC1(F)CCN(Cc2cccnc2)CC12CCN(c1cnccn1)C2.O=C(O)C(F)(F)F.O=C(O)C(F)(F)F.O=C(O)C(F)(F)F (centres undefined) | 109.7
c1nc(C2CCCCO2)ncc1CN1CCOCC1 (centres undefined) | 157.1
CCN1CC2(CC1=O)CN(C(=O)NC)CCN(S(C)(=O)=O)C2 (centres undefined) | 1.458

Structure (SMILES) | Percent Effect [%]
c1ccc(-n2cncn2)c(CNCCn2cccn2)c1 | -10.78
Cc1cccc(-n2c(C)cc(C(=O)N3CCn4c(C)nnc4C3)c2C)c1 | 1.537
CN(C)Cc1ccc(C2CCCCN2C(=O)c2cccc(CO)n2)cc1 (centres undefined) | 7.792
O=C(c1cccs1)N1CC[C@H]2C[C@@H](c3nnc(C4CC4)o3)O[C@@H]2C1 | 88.85
CC(C)NC(=O)N1CCN(CC2CC2)CC2(CC(=O)N(C)C2)C1.O=C(O)C(F)(F)F (centres undefined) | 10.52
CC(=O)Nc1ncc(S(=O)(=O)N2CCN(C3CCCCC3)CC2)s1 | -4.636
Cn1c(=O)oc2ccc(Nc3ncc(C#N)cc3Cl)cc21 | -1.266
CC1CN(C(=O)NCc2cnn(-c3ccc(F)cc3F)c2)CCO1 (centres undefined) | -3.691
COCCN(C)CCN1CC2(CCN(C3CCCCC3)CC2)OC1=O | 5.41
CCc1cnc(N2CC[C@H]3[C@@H]2CCC(=O)N3c2cccnc2)nc1.O=C(O)C(F)(F)F.O=C(O)C(F)(F)F | 93.01
c1ccc2sc(NCC3(N4CCOCC4)CCSC3)nc2c1 (centres undefined) | 0.766
Cc1cnc(N2CCN3C[C@H](OCc4cccc(C)n4)C[C@H]3C2)nc1.O=C(O)C(F)(F)F.O=C(O)C(F)(F)F.O=C(O)C(F)(F)F | -4.424
O=C(NCC1CCN(C(=O)c2ccoc2)CC1)c1ccccc1Br | -10.47
O=C(NC1CCN(CC2CC2)C1)c1ccc(C(=O)c2cc[nH]c2)cc1 (centres undefined) | 2.424
O=C(CSCC1CC1)N1CCC2(CCCN(C3CCOCC3)C2=O)C1 (centres undefined) | 90.41
CCn1cc2c(n1)CN(S(=O)(=O)c1cn(C)cn1)CC2COC.O=C(O)C(F)(F)F (centres undefined) | -7.552
CC(=O)N1CCC(n2nccc2-c2cnc(N)nc2)CC1 | 106.3
Cc1n[nH]c(C2CN(CC(=O)NCCc3ccsc3)CCO2)n1 (centres undefined) | -13.37
OCC1CCN(Cc2cc3c(cc2Br)OCCO3)CC1 | -6.909
CCC(C)C(=O)N(Cc1ccccn1)C1CC1 (centres undefined) | -10.35
CN(C)C1CCN(C(=O)c2cc(-c3ccn(C)n3)n3ccccc23)CC1.O=C(O)C(F)(F)F | 86.54
N[C@@H]1CC[C@@H](NC(=O)c2ccccc2OC(F)(F)C(F)F)C1 | 3.993
CSCc1nc(CNC(=O)C2CCCN(C(=O)N(C)C)C2)cs1 (centres undefined) | 1.326
O=C(c1ccc(-c2nc[nH]n2)cc1)N1CCOC(C(F)(F)F)C1 (centres undefined) | 16.44
Cc1cccc(C)c1CNC1(CCO)CCOCC1 | 0.8259

Structure (SMILES) | Percent Effect [%]
CC(=O)N1C[C@@H]2C(=O)N(C)C3(CCN(C(=O)C(C)C)CC3)[C@@H]2C1 | -11.94
Cc1nc(NC2CCOCC2)cc(C2CCN2S(C)(=O)=O)n1 (centres undefined) | 120.8
CCCc1n[nH]cc1C(=O)N1CCCC(c2nccn2CC2CC2)C1 (centres undefined) | 2.109
CCn1nc(CC(C)C)cc1C(=O)NCCCOC | -13.1
COCCNC(=O)CN(C)Cc1ccc(F)cc1Cl | 14.02
CN1CC(=O)N(c2cccc(F)c2)CC12CCN(Cc1ccccn1)C2 (centres undefined) | 2.437
Nc1nccc(C2CCCN(CC3CC3)C2)n1 (centres undefined) | 142.8
CC(C)(C)c1cn2c(n1)C(CNCc1cnn3ccccc13)CCC2 (centres undefined) | 3.116
CC(=O)N1CC[C@H]2CC(=O)N(Cc3ccc4c(c3)OCO4)CC[C@H]2C1 | 1.484
CCS(=O)(=O)N1CCC2(CC1)CC[C@@]1(C(=O)N(C)C)CN(C)C[C@@H]21.O=C(O)C(F)(F)F | 4.402
O=C(O)C(F)(F)F.c1csc(CN2C[C@H](OCC3CC3)[C@H]3COC[C@H]32)n1 | 114.6
O=C(O)CCc1cc2n(n1)CCN(Cc1cnc(N3CCCC3)nc1)C2 | -15.82
O=C(NCC1(CO)CC1)c1ccccc1C(F)(F)F | 10.7
O=C(Nc1cc(CSCCO)ccn1)c1cc2ccccc2[nH]1 | -29.11
CN1CCN(CC2CC2)C(=O)c2cnc(N3CCCCC3)nc21 | 8.561
O=C(CO[C@@H]1CC[C@H]2[C@H]1OCCN2CC1CCOCC1)N1CCCC1.O=C(O)C(F)(F)F | -8.196
CS(=O)(=O)NC[C@]12COC[C@H]1CN(C(=O)C1CC=CC1)C2 | 99.92
CCC(=O)Nc1ccc(F)c(S(=O)(=O)NC(C)(C)C)c1 | -7.233
O=C(c1cc[nH]n1)N1CC[C@@H]2CN(Cc3cccnc3)S(=O)(=O)[C@@H]2CC1 | -2.568
O=C(NCc1ccc2c(c1)OCO2)N1CCCC2(C1)OCCO2 | 2.082
COc1ccc(CCN2CCOC(Cn3nc(C)nc3C)C2)cc1 (centres undefined) | 6.569
COc1ccc([C@@H]2CN(C(=O)CCn3cccn3)C[C@H]2NC(C)=O)cc1 | 10.72
Cc1cccc(N2CC[C@@H]3CN(Cc4csc(C)n4)CCO[C@@H]3C2)n1.O=C(O)C(F)(F)F.O=C(O)C(F)(F)F | -4.327
Cc1nnc(CN(Cc2ccc(Cl)c(Cl)c2)C2CC2)o1 | 12.83
